Results: PubChem BioAssay AID504840 (Johns Hopkins Ion Channel Center, 2011)
The campaign covered roughly 1,500 compounds. About 890 (59%) were called active.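 How the source made its calls: active means inhibition of the choline-evoked signal at any tested dose together with a fitted dose-response curve; inactive means no inhibition at any dose or no curve.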 So high a share suggests a set chosen from earlier hits. Only a sample is shown. Where a call stands in place of a potency, no number is given. Potency and affinity values are given separately.

target: High affinity choline transporter 1 (Homo sapiens) (UniProt Q9GZV3); test: CHT inhibitors, dose response, cell-based, 5-point CRC, membrane potential dye (AID 504840); conditions: HEK293-CHT, choline-induced depolarization, CHT with LV-to-AA double alanine mutation; series mostly up to 37 µM
Sequence (Q9GZV3 whole entry, looked up): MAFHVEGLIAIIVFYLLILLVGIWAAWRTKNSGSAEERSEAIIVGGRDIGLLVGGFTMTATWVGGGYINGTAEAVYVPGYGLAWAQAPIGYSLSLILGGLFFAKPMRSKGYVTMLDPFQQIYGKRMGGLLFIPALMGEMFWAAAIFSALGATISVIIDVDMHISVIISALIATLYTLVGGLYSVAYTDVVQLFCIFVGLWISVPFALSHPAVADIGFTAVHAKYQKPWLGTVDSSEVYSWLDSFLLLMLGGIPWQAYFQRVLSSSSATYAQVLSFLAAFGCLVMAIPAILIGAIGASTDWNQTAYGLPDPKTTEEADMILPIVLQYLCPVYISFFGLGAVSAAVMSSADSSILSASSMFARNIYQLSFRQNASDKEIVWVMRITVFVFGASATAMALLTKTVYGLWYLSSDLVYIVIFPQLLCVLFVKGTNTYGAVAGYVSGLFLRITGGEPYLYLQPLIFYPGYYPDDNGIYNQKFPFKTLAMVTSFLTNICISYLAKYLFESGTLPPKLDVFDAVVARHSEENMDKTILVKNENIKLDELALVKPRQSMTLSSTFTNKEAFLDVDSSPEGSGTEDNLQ

| Structure (SMILES) | outcome |
| --- | --- |
| O=C(Nc1nonc1-c1ccc(Cl)cc1)c1ccco1 | inactive |
| Cc1ccc[n+](CC(=O)Nc2cc(C(F)(F)F)ccc2N2CCOCC2)c1 | inactive |
| CC(=O)N1CCN(S(=O)(=O)c2cccc(C(=O)NC3CCC(C)CC3)c2)CC1 (stereo unspecified) | inactive |
| COc1ccc(N(C)S(=O)(=O)c2cccc(C(=O)NC3CCC(C)CC3)c2)cc1 (stereo unspecified) | inactive |
| CN1CCN(S(=O)(=O)c2cccc(C(=O)NC3CCCc4ccccc43)c2)CC1 (stereo unspecified) | inactive |
| CC1CCCC(NC(=O)c2cccc(N3CCCC3=O)c2)C1C (stereo unspecified) | inactive |
| Cc1ccnc(SCc2cc(=O)c(OC(=O)c3ccc(S(=O)(=O)N(C)C)cc3)co2)n1 | inactive |
| O/N=C/c1ccnc(SCc2ccccc2)n1 | inactive |
| Cc1cc(C)nc(SCc2cc(=O)c(OC(=O)c3cc([N+](=O)[O-])ccc3Cl)co2)n1 | inactive |
| Cc1cc(=O)[nH]c(SCC(=O)c2ccc(C)c(C)c2)n1 | inactive |
| CCCCNS(=O)(=O)c1ccc2nc(SCC(=O)c3ccccc3OC)[nH]c2c1 | inactive |
| C=CCNS(=O)(=O)c1ccc(N2C(=O)c3ccccc3C2=O)cc1 | inactive |
| CC(NC(=O)c1ccc(N2CCNCC2)c([N+](=O)[O-])c1)C12CC3CC(CC(C3)C1)C2 (stereo unspecified) | inactive |
| Cc1[nH]n(-c2cccc(Cl)c2)c(=O)c1-c1ccccc1 | inactive |
| COc1ccc2c(c1)CC(C)C/C2=N\NC(=O)c1ccco1 (stereo unspecified) | inactive |
| CCC(CC)Nc1ccc(C(CC(N)=O)NC(=O)c2ccccc2)cc1[N+](=O)[O-] (stereo unspecified) | inactive |
| NC(=O)CC(NC(=O)c1ccc(Br)cc1)c1ccc(N2CCCCCC2)c([N+](=O)[O-])c1 (stereo unspecified) | inactive |
| NC(=O)CC(NC(=O)c1ccc(Br)cc1)c1ccc(N2CCCCCCC2)c([N+](=O)[O-])c1 (stereo unspecified) | inactive |
| NC(=O)CC(NC(=O)c1ccccc1)c1ccc(N2CCc3ccccc3C2)c([N+](=O)[O-])c1 (stereo unspecified) | inactive |
| COC(=O)CCCCCCCCCC[N+]1(C)CCCCC1 | inactive |
| O=S(=O)(Nc1nc2ccccc2s1)c1ccc(Br)s1 | inactive |
| COc1ccc(CN2CCN(CC=C(C)C)C(CCO)C2)cc1Cn1cccn1 (stereo unspecified) | inactive |

| Structure (SMILES) | outcome |
| --- | --- |
| O=C(O)c1ccc(/C=C2\COc3ccccc3C2=O)cc1 | inactive |
| O=C(O)c1ccc(-c2nc(-c3ccccc3Cl)cs2)cc1 | inactive |
| Cc1cc(C)c2nc(N3CCCN(C(=O)c4cnccn4)CC3)c(C#N)cc2c1 | inactive |
| CN1/C(=C\C=Nc2cc(S(=O)(=O)N3CCOCC3)ccc2N2CCOCC2)C(C)(C)c2ccccc21 | inactive |
| Cc1ccc(Nc2nnc(-c3ccc(N4CCOCC4)c([N+](=O)[O-])c3)c3ccccc23)cc1 | inactive |
| Cc1ccc(C(=O)N/C(=C\c2cccs2)C(=O)NC2CCCCC2)cc1 | inactive |
| O=C(CSc1nc(C(F)(F)F)cc(=O)[nH]1)Nc1cccc2ccccc12 | inactive |
| Cc1ccc(S(=O)(=O)/N=C(/NC(=S)Nc2c(C)n(C)n(-c3ccccc3)c2=O)c2ccccc2)cc1 | inactive |
| CCc1nnc(NC(=O)CSc2nnc(-c3ccccc3OC)n2-c2ccccc2)s1 | inactive |
| O=C1c2cccc3c(Nc4ccccc4Cl)c([N+](=O)[O-])cc(c23)C(=O)N1CCO | inactive |
| C=Cn1cc[n+](CC(=O)c2ccc(-c3ccccc3)cc2)c1 | inactive |
| COCCNc1nc(-n2nc(C)cc2C)nc2sc3c(c12)CCCC3 | inactive |
| CCOC(=O)C(Cc1ccccc1)NC(=O)CCCC(=O)c1ccccc1 (stereo unspecified) | inactive |
| Cc1ccc(-c2nn(-c3ccccn3)c(=O)c3ccccc23)cc1 | inactive |
| COc1ccc(NC(=O)c2sc(N)nc2-c2ccccc2)cc1 | inactive |
| O=C(CCC1CCCN(c2ncccn2)C1)NCc1ccc(F)c(F)c1 (stereo unspecified) | inactive |
| Cn1c(CN2CCN(CCO)CC2)c(C#N)c2ccccc21 | inactive |
| S=c1[nH]c2cc(Cl)ccc2s1 | inactive |
| Cc1cc(C)nc(NS(=O)(=O)c2ccc(NC(=O)C3COc4ccccc4O3)cc2)n1 (stereo unspecified) | inactive |
| CN(Cc1nc(-c2cccnc2)no1)S(=O)(=O)c1ccc(Br)cc1 | inactive |
| O=[N+]([O-])c1ccc(SCCc2ccccn2)cc1 | inactive |
| O=C1CSC(=S)N1/N=C/c1c(F)cccc1F | inactive |

| Structure (SMILES) | outcome |
| --- | --- |
| CCc1c(C)nc2ncnn2c1N1CCN(S(=O)(=O)c2ccc(OC)cc2)CC1 | inactive |
| O=[N+]([O-])c1ccc(N2CCCCC2)nc1 | inactive |
| c1ccc(-c2ccccc2OCc2nnc3n2CCC3)cc1 | inactive |
| O=C(NNC(=S)NC1CCCCC1)c1ccccc1O | inactive |
| Cc1ccc2c(c1)C1CN(C)CCC1N2C(=O)c1ccccc1NS(=O)(=O)c1cccc(C(F)(F)F)c1 (stereo unspecified) | inactive |
| CN1CCN(c2ncc(CN3C(=O)c4ccccc4C3=O)s2)CC1 | inactive |
| Cc1cccc(C(=O)Nc2sc(-c3ccccc3)cc2C(=O)O)c1 | inactive |
| CCc1cccc(CC)c1NC(=O)c1cccc(NC(=O)c2ccccc2)c1 | inactive |
| COc1cc(CCC(=O)OCC(=O)NCc2ccc(Cl)cc2)cc(OC)c1OC | inactive |
| Cc1ccccc1C(=O)OC(C)CN1CCN(C)CC1 (stereo unspecified) | inactive |
| CC(C)NS(=O)(=O)c1ccc(CCC(=O)N2CCc3ccccc3C2)cc1 | inactive |
| Cc1ccc(-c2csc(NC(=O)c3ccc(F)cc3)c2C(=O)O)cc1 | inactive |
| Cc1ccc(-c2csc(NC(=O)c3ccc(Br)cc3)c2C(=O)O)cc1 | inactive |
| COc1cc(C(=O)Nc2scc(-c3ccc(C)cc3)c2C(=O)O)cc(OC)c1OC | inactive |
| O=C(COC(=O)C1(c2ccccc2F)CCCC1)N1CCN(C(=O)c2ccco2)CC1 | inactive |
| CC1CCN(C(=O)CCCOc2cc(=O)n(C)c3ccccc23)CC1 | inactive |
| CC1CCCCC1NC(=O)Cn1nc(-c2ccccc2)ccc1=O (stereo unspecified) | inactive |
| COc1cc(NC2CCCCC2O)c2nc(-c3ccc(Cl)cc3)ccc2c1 (stereo unspecified) | inactive |
| Cc1c(NC(=S)NC(=O)c2ccc(-c3ccc(Cl)cc3)o2)cccc1C(=O)O | inactive |
| C/C(=N\NC1=NCCN1)c1ccc(Cl)cc1 | inactive |
| CCCCCNC(=O)c1ccc2c(=O)[nH]c3c(C(=O)NCC4CCCO4)sc(=S)n3c2c1 (stereo unspecified) | inactive |
| CCOc1cc2[nH]c(=S)n(C(C)C)c(=O)c2cc1OCC | inactive |

| Structure (SMILES) | outcome |
| --- | --- |
| CCOCCCn1c(=S)[nH]c2cc(C(=O)N3CCN(C4CCCCC4)CC3)ccc2c1=O | inactive |
| CCOC(=O)C(C)Sc1nnc(NC(=O)c2cccc([N+](=O)[O-])c2C)s1 (stereo unspecified) | inactive |
| O=C(N/N=C/c1cn[nH]c1-c1ccc(Cl)cc1)c1ccc([N+](=O)[O-])cc1 | inactive |
| Cc1ccc(C(=O)NCC(=O)OCC(=O)Nc2ccccc2C#N)s1 | inactive |
| Cc1c(NC(=O)/C=C/c2cn(-c3ccccc3)nc2-c2ccccc2)c(=O)n(-c2ccccc2)n1C | inactive |
| Cc1cccc(N2CCN(C(=O)COc3cc(=O)n(C)c4ccccc34)CC2)c1C | inactive |
| COc1ccccc1C(=O)NC(C)c1cccc2ccccc12 (stereo unspecified) | inactive |
| CN(C)CCNC(=O)C(=O)NCC(c1ccc2c(c1)OCO2)N1CCN(c2ccc(F)cc2)CC1 (stereo unspecified) | inactive |
| O=S(=O)(Nc1nc2ccccc2s1)c1ccc(Cl)nc1 | inactive |
| CCN(Cc1ccccc1)S(=O)(=O)c1cc(C(=O)O)ccc1OC | inactive |
| O=C(NC1CCCCC1)N(Cc1ccccc1)Cc1ccco1 | inactive |
| CCc1ccc(OCc2n[nH]c(=S)n2Cc2ccccc2)cc1 | inactive |
| O=C(NNC1=C(C(=O)C(F)(F)F)CCC1)c1ccc(Cl)cc1 | inactive |
| CCc1ccc2c(c1)C1(NN=C(c3ccccc3)S1)C(=O)N2 (stereo unspecified) | inactive |
| CCc1ccc2c(c1)C1(NN=C(c3ccc(C)cc3)S1)C(=O)N2 (stereo unspecified) | inactive |
| Cc1oc2c(F)c(F)c(F)c(F)c2c1S(=O)(=O)Nc1cccc(C(F)(F)F)c1 | inactive |
| CC(/C=C1\SC(=S)N(C(C(=O)O)c2ccccc2)C1=O)=C\c1ccccc1 (stereo unspecified) | inactive |
| Cc1noc(NS(=O)(=O)c2ccc(NC(=O)c3oc4ccc(Cl)cc4c3C)cc2)c1C | inactive |
| Nc1c(C(=O)NCCN2CCOCC2)c2nc3ccccc3nc2n1CCc1ccccc1F | inactive |
| O=C(Nc1cccc(C(F)(F)F)c1)C1CCN(S(=O)(=O)c2cccnc2)CC1 | inactive |
| O=C(CSc1ccc2ccccc2c1)Nc1ccncc1 | inactive |
| CCc1nnc(NC(=O)CSc2ncc(-c3ccccc3)n2C)s1 | inactive |

| Structure (SMILES) | outcome |
| --- | --- |
| CC(Oc1ccc(Cl)cc1)C(=O)NNC(=S)NC(=O)c1ccco1 (stereo unspecified) | inactive |
| COc1ccc(Br)cc1C(=O)NC(=S)Nc1ccc(Cl)c(C(=O)O)c1 | inactive |
| O=C(NNC(=S)Nc1ccc(Br)cc1)c1ccccc1Br | inactive |
| CCCc1cc(=O)[nH]c(SCc2nc3ccccc3s2)n1 | inactive |
| COc1ccccc1-c1coc2cc(O)cc(O)c2c1=O | inactive |
| O=C(CCc1ccccc1)c1c(O)cc(O)cc1O | inactive |
| Cc1cc(S(=O)(=O)NCc2ccncc2)c(C)cc1Br | inactive |
| O=C(Nc1ccccc1Cl)c1ccc(S(=O)(=O)NCC2CCCO2)cc1 (stereo unspecified) | inactive |
| CCC1CCCCN1CCCNC(=O)c1ccc(N2CCOCC2)c(NS(=O)(=O)c2ccc(OC)cc2)c1 (stereo unspecified) | inactive |
| Cc1ccccc1CNS(=O)(=O)c1ccc2c(c1)OCCO2 | inactive |
| COc1ccc(-n2cnnc2SCC(=O)Nc2cc(S(=O)(=O)N3CCCCC3)ccc2C)cc1 | inactive |
| Cc1ccc(Oc2ccc(S(=O)(=O)NCC(C)(C)N3CCOCC3)cc2)cc1 | inactive |
| CCOC(=O)c1ccc(NS(=O)(=O)c2ccc3c(c2)NC(=O)CCS3)cc1 | inactive |
| Cc1ccccc1C(=O)NNC(=S)NC(=O)c1ccc(Cl)cc1Cl | inactive |
| Cc1cccc(C(=O)NC(=S)NNC(=O)c2cccs2)c1 | inactive |
| Cc1cccc(C(=O)NNC(=S)NC(=O)c2cccs2)c1 | inactive |
| Cc1ccccc1C(=O)NNC(=S)NC(=O)COc1ccccc1 | inactive |
| Cc1ccc(C)c(NCC(=O)NNC(=S)Nc2ccccc2)c1 | inactive |
